Potency data for 14 molecules are collected here from PubChem BioAssay (NCATS).

Where “and” joins values, the source holds several entries; their conditions need not be identical. Equal values may be shown once. Records with an inconclusive call do not appear. Calls of active or inactive are those of the source. The call rests on the fitted dose curve; in most records, active means well fitted curve in the direction sought with a large enough effect; inconclusive means small, poorly fitted or top-dose-only effect, or another doubt; inactive means no such curve, though single readings can be large; an effect the other way counts as inactive or inconclusive.

Test [1] is described as follows: qHTS of pediatric cancer cell lines to identify multiple opportunities for drug repurposing: Primary screen for DAOY cells (AID 1347090). Further: nearly all actives have a fitted effect of over 55% in size. Further: potency means the concentration at half of the fitted maximal effect. The essentials: (§1)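 Viability measured as metabolically active cells via CellTiter-Glo luminescence following 48 hours of compound exposure, 11-point dilutions in confirmatory testing. 500-1,000 cells/well plated 5 hours before dosing; controls were DMSO and 2.3 µM bortezomib.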

Test [2] can be described thus: qHTS of pediatric cancer cell lines to identify multiple opportunities for drug repurposing: Primary screen for SJ-GBM2 cells (AID 1347091). Further: potency means the concentration at half of the fitted maximal effect. The essentials:
as §1
On the technique in general: Quantitative high-throughput screening tests each substance at several concentrations.

Test [3] can be described thus: qHTS of pediatric cancer cell lines to identify multiple opportunities for drug repurposing: Primary screen for A673 cells (AID 1347092). Further: nearly all actives have a fitted effect of over 45% in size. Further: potency means the concentration at half of the fitted maximal effect. The essentials:
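Luminescence from CellTiter-Glo, taken after 15 min at room temperature, served as the proxy for metabolically active cells following 48 h treatment. Both potency and efficacy were taken from curves fitted to the titration data.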

A short description of test [4]: qHTS of pediatric cancer cell lines to identify multiple opportunities for drug repurposing: Primary screen for BT-37 cells (AID 1347094). Further: potency means the concentration at half of the fitted maximal effect. The essentials: (§2)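 Luminescence from CellTiter-Glo served as readout of metabolically active cells after 48 h compound exposure. Titrations: MIPE 11-point, from 0.78 nM; NPC 8-point, from 0.59 nM (final). Concentration-response curves came straight from the primary screen.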

Test [5] in a line: qHTS of pediatric cancer cell lines to identify multiple opportunities for drug repurposing: Primary screen for NB-EBc1 cells (AID 1347095). Further: potency means the concentration at half of the fitted maximal effect. Summed up:
as §2

A short description of test [6]: qHTS of pediatric cancer cell lines to identify multiple opportunities for drug repurposing: Primary screen for Saos-2 cells (AID 1347097). Further: nearly all actives have a fitted effect of over 40% in size. Further: potency means the concentration at half of the fitted maximal effect. The essentials:
as §2

A short description of test [7]: qHTS of pediatric cancer cell lines to identify multiple opportunities for drug repurposing: Primary screen for SK-N-SH cells (AID 1347098). Further: nearly all actives have a fitted effect of over 65% in size. Further: potency means the concentration at half of the fitted maximal effect. The essentials:
(§3)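 Cells (500-1,000/well) rested 5 h, then received compounds for 48 h; metabolically active cells were measured by CellTiter-Glo luminescence. Final concentrations spanned up to 46 µM (MIPE, 11-point) or 0.59 nM-46 µM (NPC, 8-point) in primary screens, 11-point in follow-ups.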

Test [8] is described as follows: qHTS of pediatric cancer cell lines to identify multiple opportunities for drug repurposing: Primary screen for NB1643 cells (AID 1347099). Further: nearly all actives have a fitted effect of over 50% in size. Further: potency means the concentration at half of the fitted maximal effect. The essentials: as §2
The nature of test [9]: qHTS of pediatric cancer cell lines to identify multiple opportunities for drug repurposing: Primary screen for BT-12 cells (AID 1347101). Further: nearly all actives have a fitted effect of over 25% in size. Further: potency means the concentration at half of the fitted maximal effect. Summed up:
as §3

Test [10] can be described thus: qHTS of pediatric cancer cell lines to identify multiple opportunities for drug repurposing: Primary screen for OHS-50 cells (AID 1347103). Further: nearly all actives have a fitted effect of over 40% in size. Further: potency means the concentration at half of the fitted maximal effect. Summed up:
as §3

Test [11] is described as follows: qHTS of pediatric cancer cell lines to identify multiple opportunities for drug repurposing: Primary screen for RD cells (AID 1347104). Further: nearly all actives have a fitted effect of over 55% in size. Further: potency means the concentration at half of the fitted maximal effect. Summed up:
as §2

Test [12] can be described thus: qHTS of pediatric cancer cell lines to identify multiple opportunities for drug repurposing: Primary screen for MG 63 (6-TG R) cells (AID 1347105). Further: nearly all actives have a fitted effect of over 50% in size. Further: potency means the concentration at half of the fitted maximal effect. Summed up:
as §2

A short description of test [13]: qHTS of pediatric cancer cell lines to identify multiple opportunities for drug repurposing: Primary screen for Rh30 cells (AID 1347107). Further: series mostly up to about 46 µM; nearly all actives have a fitted effect of over 75% in size. The essentials: (§4)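 Viability after 48 h compound treatment at 37C, 500-1,000 cells/well, read as ATP luminescence with CellTiter-Glo. Primary screens used 11-point (MIPE, 0.78 nM-46 µM) or 8-point (NPC, 0.59 nM-46 µM) final concentrations; follow-up screens used 11-point dilutions.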

A short description of test [14]: qHTS of pediatric cancer cell lines to identify multiple opportunities for drug repurposing: Primary screen for Rh41 cells (AID 1347108). Further: nearly all actives have a fitted effect of over 70% in size. Further: potency means the concentration at half of the fitted maximal effect. The essentials:
as §2

Test [15] can be described thus: qHTS of pediatric cancer cell lines to identify multiple opportunities for drug repurposing: Primary screen for U-2 OS cells (AID 1347096). Further: nearly all actives have a fitted effect of over 50% in size. Summed up: as §4
Test [16] is described as follows: qHTS of pediatric cancer cell lines to identify multiple opportunities for drug repurposing: Primary screen for Rh18 cells (AID 1347102). Further: nearly all actives have a fitted effect of over 65% in size. The essentials: as §4
The nature of test [17]: qHTS of pediatric cancer cell lines to identify multiple opportunities for drug repurposing: Primary screen for SK-N-MC cells (AID 1347093). Further: potency means the concentration at half of the fitted maximal effect. Summed up: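 Metabolically active cells were quantified by ATP-dependent luminescence (CellTiter-Glo, 15 min at room temperature) following 48 h treatment. Cells had been plated at 500-1,000 per well and settled for 5 h beforehand.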

A short description of test [18]: qHTS of pediatric cancer cell lines to identify multiple opportunities for drug repurposing: Primary screen for LAN-5 cells (AID 1347100). Further: potency means the concentration at half of the fitted maximal effect. The essentials:
as §4

The nature of test [19]: qHTS of pediatric cancer cell lines to identify multiple opportunities for drug repurposing: Primary screen for control Hh wild type fibroblast cells (AID 1347106).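 Further: series mostly up to about 46 µM; a drop in luminescence marks cytotoxicity and a rise apparent proliferation; nearly all actives have a fitted effect of over 55% in size.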 The essentials: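 Cells (500-1,000/well) in growth media were settled 5 h at 37 degrees C, then given compounds for 48 h. Viability was read as CellTiter-Glo luminescence. Primary runs used MIPE at 11 points (0.78 nM-46 µM) and NPC at 8 points (0.59 nM-46 µM); follow-ups used 11 points.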

Test [20] can be described thus: qHTS of pediatric cancer cell lines to identify multiple opportunities for drug repurposing: Confirmatory screen for NB1643 cells (AID 1347109). Further: nearly all actives have a fitted effect of over 45% in size. Further: potency means the concentration at half of the fitted maximal effect. Summed up: as §4

On to `Cc1cc(Nc2nc(N[C@@H](C)c3ncc(F)cn3)ncc2Cl)n[nH]1`, for which the Potency is 2.96 µM (active) in test [1]; 23.5 µM (active) in [2]; 1.18 µM (active) in test [3]; 15.3 µM (active) in [4]; 18.7 µM (active) in test [5]; 26.4 µM (active) in [6]. The Potency in test [7] was 15.2 µM (active); in [8] it was 1.32 µM (active); in test [9], 34.3 µM (active); in test [10] it was 15.3 µM (active); in test [11], 16.6 µM (active); in test [12] it was 11.8 µM (active). Further, the Potency in test [14] was 9.35 µM (active). Besides, the Potency entry in [13] was “inactive”.

In the case of `COc1ccc(CCN2CCN(CCCc3ccccc3)CC2)cc1OC`, the Potency entry in test [1], in test [2], in test [15], in [7], in [16] and in test [12] was “inactive” each time. Moreover, the Potency entry in [13] and in [14] was “inactive” in each case.

As for `O=C(Nc1cccnc1)N1CCC(Cc2cccc(Oc3ccc(C(F)(F)F)cn3)c2)CC1`, the Potency is 14.8 µM (active) in test [1]; 18.7 µM (active) in [2]; 11.8 µM (active) in test [3]; 10.9 µM (active) in test [9]; 10.9 µM (active) in [10]. For the same molecule, the Potency result in test [15], in test [7], in test [8], in test [16], in test [12] and in [14] was “inactive” in each case.

Regarding `Cc1cnc(Nc2ccc(OCCN3CCCC3)cc2)nc1Nc1cccc(S(=O)(=O)NC(C)(C)C)c1`, the Potency entry in test [1], in [2], in [4], in test [5], in test [15] and in test [6] was “inactive” each time. The Potency result in test [18], in [16], in test [11], in test [13] and in test [14] was “inactive” in each case. Also, the Potency in [17] was 18.7 µM (active); in test [8] it was 23.5 µM (active).

For `O=C1CCc2cc(OCCCCc3nnnn3C3CCCCC3)ccc2N1`, the Potency entry in test [1], in [2], in test [3], in test [4], in test [5] and in test [15] was “inactive” in each case. Moreover, the Potency entry in [6], in test [7], in test [18], in [9], in [16] and in test [10] was “inactive” each time. Moreover, the Potency entry in test [11], in [12], in [13] and in test [14] was “inactive” throughout.

With `NC(=O)c1ccc(-c2nc(-c3ccc4c(c3)OCO4)c(-c3ccccn3)[nH]2)cc1`, the Potency entry in test [1], in test [2], in test [3], in test [5], in [15] and in test [6] was “inactive” each time. For the same molecule, the Potency entry in [7], in test [8], in test [18], in [9], in [16] and in test [10] was “inactive” in each case. The Potency entry in [11], in [12], in test [19], in test [13] and in test [14] was “inactive” each time.

For `C[C@]12CC[C@H](O)CC1=CC[C@@H]1[C@H]2CC[C@]2(C)C(c3cccnc3)=CC[C@H]12`, the Potency entry in test [1], in [3], in [17], in test [4], in test [15] and in test [7] was “inactive” each time. For the same molecule, the Potency result in [8], in test [18], in test [9], in test [16], in [10] and in [11] was “inactive” throughout. The Potency entry in [12], in test [19], in test [13] and in test [14] was “inactive” each time.

As to `Cn1cc(-c2ccc3nnc(C(F)(F)c4ccc5ncccc5c4)n3n2)cn1`, the Potency result in [1], in test [3], in [17], in test [15], in test [8] and in test [11] was “inactive” each time. Further, the Potency result in test [19] is “inactive”.

Regarding `Cn1cnc([N+](=O)[O-])c1Sc1ncnc2nc[nH]c12`, the Potency in [1] was 1.91 µM (active) and 6.68 µM (active) and 5.9 µM (active); in [3], 762 nM (active) and 1.06 µM (active) and 1.18 µM (active); in test [4], 994 nM (active) and 1.38 µM (active) and 1.53 µM (active); in [8], 12.1 µM (active); in [18] it was 6.79 µM (active) and 5.26 µM (active). For the same molecule, the Potency result in test [17], in [6], in test [16], in [11], in [12] and in test [19] was “inactive” in each case. Besides, the Potency result in [13] was “inactive”.

On to `Cc1c(C)c2c(c(C)c1O)CCC(C)(COc1ccc(CC3SC(=O)NC3=O)cc1)O2` (stereo not drawn), for which the Potency result in test [1], in [2], in test [3], in [4], in [5] and in test [15] was “inactive” throughout. Besides, the Potency result in test [6], in test [7], in [8], in test [18], in test [16] and in test [11] was “inactive” each time. Besides, the Potency result in test [12], in test [19], in [13], in test [14] and in [20] was “inactive” throughout.

Turning to `Cc1ccnc(NS(=O)(=O)c2ccc(NC(=O)Nc3ccc(S(=O)(=O)Nc4nccc(C)n4)cc3)cc2)n1`, the Potency result in test [1], in test [15], in test [8], in test [16], in [11] and in test [12] was “inactive” in each case. Besides, the Potency entry in [13] and in test [14] was “inactive” each time. In addition, the Potency was 16.6 µM (active) in [2], 10.9 µM (active) in test [4], 14.8 µM (active) in [5] and 24.3 µM (active) in test [9].

Regarding `Cc1ccccc1C(OCCN(C)C)c1ccccc1` (stereo not drawn), the Potency result in test [1], in test [2], in test [3], in test [4], in [5] and in [15] was “inactive” throughout. Besides, the Potency result in test [6], in test [8], in test [18], in test [9], in [16] and in test [11] was “inactive” throughout. Moreover, the Potency result in test [12], in test [19], in [13] and in test [14] was “inactive” each time.

Consider `CCC(=O)N[C@H]1CC[C@H](C(=O)N(C)c2ccc(-c3nc4ccccc4o3)cc2)C1`, for which the Potency is 5.9 µM (active) in test [1]; 3.72 µM (active) in [3]; 0.833 µM (active) in [17]; 0.961 µM (active) in test [7]; 1.66 µM (active) in test [8]; 3.32 µM (active) in test [11]. The Potency result in test [5], in [15], in [6], in test [16] and in test [13] was “inactive” in each case.

In the case of `Nc1nc2[nH]cc(CCc3ccc(C(=O)N[C@@H](CCC(=O)O)C(=O)O)cc3)c2c(=O)[nH]1`, the Potency result in [1], in [4], in test [15], in test [7], in test [8] and in [18] was “inactive” in each case. Moreover, the Potency entry in [9], in test [16], in test [19] and in test [13] was “inactive” throughout. Further, the Potency in test [17] is 0.132 µM (active); in test [5], 1.48 µM (active); in test [20] it was 20.8 µM (active).
